Source: PubChem BioAssay (several laboratories)
EBI2 block = blocks human EBI2 receptor beta-arrestin signaling; P32249; EBI2 beta-arrestin recruitment, luminescence, 7a,25-OHC stimulated; inhibition, % at 5 µM; actives 0.81% (n = 360,000); AID 651636; in the data active = inhibition above about 38%;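 note: enzyme fragment complementation signal reports receptor beta-arrestin coupling in cells; 0% = agonist plus DMSO wells and 100% = wells without agonist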
Target sequence (P32249 whole entry, looked up, the tested form may be a part): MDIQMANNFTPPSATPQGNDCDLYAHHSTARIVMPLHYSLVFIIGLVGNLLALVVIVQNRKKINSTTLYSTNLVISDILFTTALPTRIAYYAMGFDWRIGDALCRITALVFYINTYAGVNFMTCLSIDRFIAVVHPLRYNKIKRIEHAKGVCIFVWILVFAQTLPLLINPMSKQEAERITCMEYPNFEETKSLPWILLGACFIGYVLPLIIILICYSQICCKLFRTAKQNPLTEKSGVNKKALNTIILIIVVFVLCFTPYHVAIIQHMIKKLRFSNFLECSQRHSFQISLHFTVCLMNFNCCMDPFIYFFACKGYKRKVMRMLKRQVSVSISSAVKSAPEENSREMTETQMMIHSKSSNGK
SENP8 block-1 = inhibitors of human SENP8 protease. Q96LD8. purified SENP8, Z-RLRGG-aminoluciferin cleavage, luminescence. inhibition, % at 10 µM. actives 1.2% (n = 330,000); in the data active = inhibition above about 50%
SENP6 block = SENP6 protease inhibition | inhibition, % at 10 µM | Recombinant SENP6 catalytic domain, aminoluciferin luminescence | Q9GZR1 | AID 2599 | actives 1.8% (n = 330,000);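 active = inhibition above about 50% at the single tested dose, limit read from the data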;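 note: plate controls were DMSO wells with enzyme for no effect and DMSO wells lacking enzyme for full effect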
AHR act = activators of human aryl hydrocarbon receptor | P35869 | actives 2.5% (n = 320,000) | AHR-responsive luciferase reporter cells, luminescence | activation, % at 5 µM; in the data active = activation above about 47%;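 note: 0% = vehicle wells and 100% = reference agonist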
SENP8 block-2 = blocks human SENP8 cleavage of Nedd8 substrate; Q96LD8; recombinant SENP8, Nedd8 substrate fluorescence; inhibition, % at 20 µM; actives 0.64% (n = 360,000); in the data active = inhibition mostly above about 40%, no sharp cut-off; inactive = mostly below about 27%
SENP7 block = SENP7 protease inhibition; Q9BQF6; recombinant SENP7, Z-RLRGG-aminoluciferin luminescence, 40 min; inhibition, % at 5 µM; actives 1.5% (n = 330,000); AID 434973;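 active = inhibition above about 50% at the single test dose, limit read from the data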;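 note: plate controls were DMSO with enzyme for no effect and no enzyme buffer wells for full effect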
Starred values were filed as active, the others as inactive; . = no result given. Shown are actives, neighbours in structure and some others; about 5% of the full set was active somewhere.

SMILES | EBI2 block | SENP8 block-1 | SENP6 block | AHR act | SENP8 block-2 | SENP7 block
O=C(Nc1ccccc1)c1cc(Cl)nc2ccccc12 | -5.2 | -4.2 | -0.3 | 49.2* | 10.9 | 5.5
Clc1ccccc1-c1nc(N/N=C/c2cccnc2)c2ccccc2n1 | -4.5 | -3.9 | -11.9 | 66.7* | -1.2 | 6.6
CC1=NN(c2ccc(Cl)cc2)C(=O)/C1=C\c1cccn1-c1ccc(S(N)(=O)=O)cc1 | 59.7* | -10.4 | -7.3 | 22.0 | 35.8 | 2.3
c1ccc2c(-c3cn4ccccc4n3)c[nH]c2c1 | . | -8.4 | -16.6 | 53.8* | . | -0.8
Fc1ccc(C2Nc3cccc4cccc(c34)N2)cc1 | -6.3 | 1.2 | 14.5 | 50.8* | 34.3 | -3.5
COc1cccc(/C=N/Nc2snc(SC)c2C#N)c1 | -7.4 | 5.4 | 36.8 | 48.7* | -204.9 | 0.3
CC(=O)N(/N=C/c1cccc(C)c1)c1nc(-c2ccc(Br)cc2)cs1 | 3.3 | 3.4 | -15.2 | 78.3* | 22.2 | 7.4
CCN(CC)CCN1CCn2c3c(c4cc(C)ccc42)CCCC31 (stereo unspecified) | -7.4 | 7.6 | -1.4 | 14.8 | -166.3 | 10.2
COc1ccccc1-n1cc(-c2ccc([N+](=O)[O-])cc2)[nH]c1=S | 4.0 | -10.6 | -19.1 | 63.1* | 22.5 | 1.7
CCOc1cc(/C=N/NC(=O)c2ccccc2-n2cccc2)ccc1O | -1.7 | 5.2 | 3.3 | 8.0 | -33.0 | -2.4
O=C(NCCO)C(O)C(O)C(=O)NCCO (stereo unspecified) | -11.8 | 8.5 | -3.1 | -0.5 | 10.3 | 9.5
Cc1ccc(-c2nnc(N)o2)cc1 | -8.3 | 3.4 | -5.6 | -0.7 | 14.1 | -0.4
COCCCNC(=O)c1c(N)n(-c2ccc3c(c2)OCO3)c2nc3ccccc3nc12 | 13.1 | 9.2 | 31.9 | 51.9* | -476.4 | 15.9
CC1(C(=O)NS(=O)(=O)C2CC2)CCCN(C(=O)c2ccccc2OC(F)(F)F)C1 (stereo unspecified) | -11.3 | . | . | . | 12.3 | .
CN1CCSc2ccc(C(=O)NCc3ccccc3)cc21 | 0.4 | 8.5 | 4.5 | 61.8* | -407.6 | -10.5
Cc1ccc2nc(-c3ccc(SCC(=O)Nc4nc(C)cs4)nc3)[nH]c2c1 | 10.7 | -5.3 | -21.9 | 66.7* | -271.8 | 5.8
O=C(NN1CCOCC1)c1ccc(F)cc1 | -0.1 | 0.5 | 0.0 | -0.3 | 13.2 | 2.0
CCCc1cc2c(=O)c(-c3ccccn3)c(C)oc2cc1O | -4.8 | -3.4 | -0.5 | 65.0* | -110.2 | -2.0
CCCn1c(NC(=O)c2ccc(F)cc2)nc2ccccc21 | 8.8 | -5.7 | -16.8 | 52.8* | -62.7 | -1.1
CCN(CCO)Cc1cc(=O)oc2cc3c(cc12)CCC3 | 8.0 | 10.6 | -4.7 | 2.8 | -139.8 | 6.7
CNc1nc2c(-c3ccc(Cl)cc3)nnn2c2ccccc12 | 16.6 | -2.6 | -13.9 | 23.8 | -286.7 | -7.9
CC1=NNC(=O)/C1=C\c1cn(-c2ccccc2)nc1-c1cccs1 | 68.4* | -6.1 | -2.8 | 2.4 | 19.3 | -2.6
COc1ccc(/C=C/c2cccc[n+]2C)c(O)c1 | -8.4 | -5.2 | 16.8 | -3.5 | -5.5 | 12.3
COc1ccc(C(=O)N/C(=C\c2cn(C)c3ccccc23)C(=O)N2CCOCC2)cc1 | 3.1 | 4.0 | -6.9 | 20.2 | -1.9 | -0.6
O=C(Nc1nc2ccccc2[nH]1)c1ccc(Cl)c([N+](=O)[O-])c1 | -21.6 | 44.8 | -22.7 | 27.8 | 9.7 | 6.7
SMILES | EBI2 block | SENP8 block-1 | SENP6 block | AHR act | SENP8 block-2 | SENP7 block
COC(=O)c1ccccc1NC(=O)c1nc(S(=O)(=O)Cc2ccccc2)ncc1Cl | 86.0* | -3.3 | -10.5 | -1.1 | -6.8 | 6.0
CCn1c(=O)c(-c2nc3ccccc3[nH]2)c(O)c2ccccc21 | . | -15.5 | -14.9 | 68.8* | . | -4.6
Cc1nc2ccccc2c(=O)n1/N=C/c1ccc([N+](=O)[O-])o1 | . | 1.1 | 6.5 | 3.1 | . | 7.0
COc1ccccc1C1C=C(c2ccc(C)cc2)Nc2nnnn21 (stereo unspecified) | 0.8 | 6.3 | 5.6 | 53.5* | -290.2 | 3.5
COc1ccc(-c2cn(-c3ccccc3)c(=S)[nH]2)cc1OC | 8.1 | 19.9 | 26.9 | 42.7 | 6.4 | 28.4
O=C(Nc1nnc(C2CCCCC2)s1)c1cccs1 | -0.1 | -8.6 | 24.6 | 76.5* | 3.6 | 23.4
CCN(CC)c1ncnc2sc(C(=O)N3CCN(c4ccccc4)CC3)c(C)c12 | 10.2 | -1.9 | 5.9 | 0.8 | -63.6 | -1.7
O=C(CSc1ccc2ccccc2n1)NCc1ccc2c(c1)OCO2 | 2.3 | 8.4 | -22.1 | 63.8* | 5.6 | 1.3
CCn1c2ccccc2c2cc(NC(=O)c3ccc(Br)o3)ccc21 | 2.8 | 1.2 | -1.1 | 62.7* | -3.2 | 9.1
